# Results filed as inconclusive are left out. Entries that show only a call come without a potency. Values without a mark were called inactive. The source made the active and inactive calls. Calls come from the whole dose curve; as a rule, active = well fitted cell-killing curve with a large enough effect in the repeat runs; inconclusive = weak or mixed curves, or effect the other way; inactive = flat fitted curve, though single readings scatter.
# How the values were obtained:
# [1] = cAMP Responsive Elements (CRE) small molecule antagonists, cell-based qHTS assay: qHTS cell viability counter screen (AID 2060913); note: nearly all actives have a fitted effect of over 40% in size
# Procedure, shortened: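 Steps: cells plated and held 18 hrs at 37 C/5% CO2; compounds and NKH477 (0.25 uM final) added; 3 hrs incubation; reporter substrate read; CellTiter-Glo added to measure cytotoxicity by luminescence.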
# [2] = cAMP Responsive Elements (CRE) small molecule agonists, cell-based qHTS assay: qHTS cell viability counter screen (AID 2060914);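 note: viability read after 3 h of compound exposure; nearly all actives have a fitted effect of over 50% in size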
# Procedure, shortened: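 Cytotoxicity counter screen multiplexed with the CRE-bla reporter assay in HEK 293T cells: 3 h compound exposure at 37 °C, followed by CellTiter-Glo luminescence measured in the same wells.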
SMILES,Potency [1],Potency [2],"viability change, negative = cytotoxic [1]","activity change, negative = cytotoxicity [2]"
Cc1ccc(C)c(OCCCC(C)(C)C(=O)O)c1,inactive,inactive,,
FB(F)F,inactive,inactive,,
CCCCCCCC(C)=O,inactive,inactive,,
CCOc1ccc(NC(C)=O)cc1,inactive,inactive,,
CCCCCCCCCCCC(=O)OCC,inactive,inactive,,
C=C(C)C(=O)NCCCN(C)C,inactive,inactive,,
CCCCCCCCCC=O,inactive,inactive,,
COC(C)(OC)OC,inactive,inactive,,
O=Cc1ccc(O)c(O)c1O,inactive,inactive,,
NC(=O)NC1NC(=O)NC1=O (stereo not drawn),inactive,inactive,,
COCCCOc1ccnc(CS(=O)c2nc3ccccc3[nH]2)c1C (stereo not drawn),inactive,inactive,,
SCCCCCCCCS,inactive,inactive,,
CCCCCCCCCC#N,inactive,inactive,,
CCO[C@H](Cc1ccc(OCCc2ccc(OS(C)(=O)=O)cc2)cc1)C(=O)O,inactive,inactive,,
CCC(Cc1c(I)cc(I)c(N)c1I)C(=O)O (stereo not drawn),inactive,inactive,,
Cc1nc([N+](=O)[O-])cn1-c1ccc([N+](=O)[O-])cc1,inactive,inactive,,
Cc1ccc(S(=O)(=O)NC(=O)NC2CCCC2)cc1,inactive,inactive,,
Cc1cc(O)cc2c1O[C@](C)(CCC[C@H](C)CCC[C@H](C)CCCC(C)C)CC2,inactive,inactive,,
CC[N+](CC)(CCNC(=O)C(=O)NCC[N+](CC)(CC)Cc1ccccc1Cl)Cc1ccccc1Cl,inactive,inactive,,
Cc1c(N)c(=O)n(-c2ccccc2)n1C,inactive,inactive,,

SMILES,Potency [1],Potency [2],"viability change, negative = cytotoxic [1]","activity change, negative = cytotoxicity [2]"
C#C[C@]1(O)CC[C@H]2[C@@H]3CCC4=CC(=O)CC[C@@H]4[C@H]3CC[C@@]21C,inactive,inactive,,
CCc1ccc(C=O)cc1,inactive,inactive,,
C/C=C(/C(=C/C)c1ccc(O)cc1)c1ccc(O)cc1,inactive,inactive,,
NC(=O)c1ccccc1N,inactive,inactive,,
C=C[Si](C)(C)O[Si](C)(C)C=C,inactive,inactive,,
CCOc1ccc(C(=O)OCCN(CC)CC)cc1,inactive,inactive,,
O=C1NC(=O)c2cccc3cccc1c23,inactive,inactive,,
O=Cc1ccc(Cl)c(Cl)c1,inactive,inactive,,
CCCCCCCCCCCCCCCCCO,,,0.838% [at 18.9 µM],-1.37% [at 18.9 µM]
O=C(O)c1ccc(OCCCOc2ccc(C(=O)O)cc2)cc1,inactive,inactive,,
O=c1[nH]c(=O)n([C@H]2C[C@H](O)[C@@H](CO)O2)cc1I,inactive,inactive,,
OC1CCCC1,inactive,inactive,,
O=S(=O)(Oc1ccc(Cl)cc1Cl)c1ccccc1,inactive,inactive,,
SCCOCCOCCS,inactive,inactive,,
CCCCNc1c(C(=O)OCC)c(C)nc2c1cnn2CC,inactive,inactive,,
NC(N)=NC(N)=NCCc1ccccc1,inactive,inactive,,
O=C(c1ccc(O)cc1)c1ccc(O)cc1O,inactive,inactive,,
CC1(C)OC[C@@H]2O[C@@]3(C(=O)O)OC(C)(C)O[C@H]3[C@@H]2O1,inactive,inactive,,
Cc1[nH]c(C)c(Cl)c(=O)c1Cl,,,2.74% [at 18.9 µM],4.19% [at 18.9 µM]
N=C(N)c1ccc(OCCCOc2ccc(C(=N)N)cc2)cc1,inactive,inactive,,

SMILES,Potency [1],Potency [2],"viability change, negative = cytotoxic [1]","activity change, negative = cytotoxicity [2]"
C=CCn1cc[n+](C)c1,inactive,inactive,,
N=C1N=C(N)c2ccccc21,inactive,inactive,,
CNCC[C@@H](Oc1ccccc1C)c1ccccc1,inactive,inactive,,
c1ccsc1,inactive,inactive,,
Cc1ccc(C)o1,inactive,inactive,,
Oc1ccc(C2CNCCc3c2cc(O)c(O)c3Cl)cc1 (stereo not drawn),inactive,inactive,,
CCNC(=O)C(C)OC(=O)Nc1ccccc1 (stereo not drawn),inactive,inactive,,
CCN(CC)CC(=O)Nc1c(C)cccc1C,inactive,inactive,,
CC(C)(C(=O)c1cccnc1)c1cccnc1,inactive,inactive,,
CCC(=O)OCc1ccc(OC)cc1,inactive,inactive,,
CC(=O)c1c(C)cc(C(C)(C)C)cc1C,inactive,inactive,,
Oc1ccc(Oc2ccccc2)cc1,inactive,inactive,,
CCCCCC(C)=O,inactive,inactive,,
CC(=O)CCC=C(C)C,inactive,inactive,,
C=CC(=O)OCCOC(=O)CCC(=O)O,inactive,inactive,,
c1ccncc1,inactive,inactive,,
COc1cc([N+](=O)[O-])ccc1N,inactive,inactive,,
OCC(CO)(CBr)CBr,inactive,inactive,,
Cc1cc(C)cc(O)c1,inactive,inactive,,
